From PubChem BioAssay
H9c2 protect: modulators protecting cardiomyocytes from myocardial damage; H9c2 cardiomyocytes, H2O2 injury protection, ATPLite, 2 h; protection from H2O2 cell death, % at 20 µM; 360,000 tested, 0.63% active; AID 588492;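 active = compounds giving at least 50% protection of heart cells from peroxide-induced death in the single-dose screen, raw or plate-pattern-corrected value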;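 note: 0% = DMSO wells with peroxide and 100% = DMSO wells without peroxide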
MIN6 prolif: inducers of beta-cell replication in MIN6 cells; MIN6 cells proliferation, ATPlite luminescence, 48 h; cells starved in 0.2% serum; 100% = growth in 10% serum; proliferation, % at 10 µM; 330,000 tested, 0.29% active;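 active = compounds whose signal lies at least 3.5 SD above the mean of all wells on their plate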;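 note: 0% = DMSO-treated cells in low-serum medium and 100% = 10% serum control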
hiPSC survival: increases survival of single human iPS cells; hiPSC single-cell survival, ATPlite luminescence; 100% = ROCK inhibitor wells, 0% = DMSO; survival enhancement, % at 20 µM; 360,000 tested, 0.044% active; in the data active = survival enhancement above about 18%;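 note: cells exposed to compounds for 16 hours before the ATP read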
ABCB6 inh MLPCN: blocks the human ABCB6 transporter. Q9NP58. K562-ABCB6 porphyrin accumulation, flow cytometry, 1 h; hits give low values. fluorescence ratio to DMSO, % at 10 µM. 360,000 tested, 0.19% active. AID 602162;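 active = fluorescence ratio to DMSO below 75%, the collection mean minus 3 SD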;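 note: signal is porphyrin accumulated inside mitochondria; 100% equals median channel fluorescence of DMSO control wells; lower ratio means ABCB6 inhibition with less porphyrin fluorescence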
Target sequence (Q9NP58 whole entry, looked up): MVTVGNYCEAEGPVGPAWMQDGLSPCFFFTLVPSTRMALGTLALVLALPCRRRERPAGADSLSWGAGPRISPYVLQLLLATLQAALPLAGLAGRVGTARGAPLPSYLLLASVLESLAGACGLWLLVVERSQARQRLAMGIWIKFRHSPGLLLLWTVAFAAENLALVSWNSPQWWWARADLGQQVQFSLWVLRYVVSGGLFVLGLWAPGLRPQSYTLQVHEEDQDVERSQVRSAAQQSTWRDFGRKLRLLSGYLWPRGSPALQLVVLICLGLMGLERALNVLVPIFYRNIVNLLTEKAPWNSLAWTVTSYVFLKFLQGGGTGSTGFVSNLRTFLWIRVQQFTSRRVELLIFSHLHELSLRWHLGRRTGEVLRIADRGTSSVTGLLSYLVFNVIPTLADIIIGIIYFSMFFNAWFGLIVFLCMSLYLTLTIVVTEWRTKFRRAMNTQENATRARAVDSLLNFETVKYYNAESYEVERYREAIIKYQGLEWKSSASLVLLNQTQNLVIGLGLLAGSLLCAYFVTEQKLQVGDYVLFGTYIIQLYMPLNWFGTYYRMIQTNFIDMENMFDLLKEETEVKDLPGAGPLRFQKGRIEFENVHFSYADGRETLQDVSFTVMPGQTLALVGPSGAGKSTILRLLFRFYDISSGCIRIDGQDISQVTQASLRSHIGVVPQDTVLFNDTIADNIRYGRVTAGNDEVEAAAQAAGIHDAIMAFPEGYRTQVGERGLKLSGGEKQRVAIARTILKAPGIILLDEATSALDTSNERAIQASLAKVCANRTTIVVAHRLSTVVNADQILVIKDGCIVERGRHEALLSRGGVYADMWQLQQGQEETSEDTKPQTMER
Myeloid diff 2: promotes myeloid progenitor differentiation; ER-HoxA9 myeloid progenitors, lysozyme-GFP differentiation, flow cytometry; calls only at 10 µM; 360,000 tested, 1% active; AID 624256;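 active = normalized GFP-positive differentiation at or above the plate's own cutoff, the solvent-only control mean plus 3 SD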;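 note: cells exposed to compound for four days before flow analysis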
Numbers without * were called inactive; i = inactive; ? = inconclusive; . = no result given; + = active, no number. A selection: hits, their analogues and other compounds. The true share with any hit is near 2.2%.

SMILES	H9c2 protect	MIN6 prolif	hiPSC survival	ABCB6 inh MLPCN	Myeloid diff 2
NC(=O)C1=C[C@@H](c2csc3ccccc23)C[C@@H](OCCCCO)O1	1	-1	0	100	+
CC(OC(=O)Cn1[nH]c(=O)c2ccccc2c1=O)C(=O)Nc1ccccc1[N+](=O)[O-] (configuration not stated)	79*	0	0	100	i
COc1ccccc1Nc1cc2cc(Br)ccc2c(=O)[nH]1	0	-4	7	94	+
Cc1ccc(OCC(=O)N/N=C/c2cccc3cccnc23)cc1	56*	-3	0	103	.
CN1CCc2c(sc(/N=C/c3ccco3)c2C(N)=O)C1	0	-2	3	107	i
CC1=C(C(=O)N(C)C)CC(CC(=O)NCCCCc2ccccc2)C(=O)N1CCC1=CCCCC1 (configuration not stated)	1	.	-1	101	i
O=C(COC(=O)c1cc(S(=O)(=O)N2CCOCC2)ccc1Cl)c1ccc[nH]1	1	.	1	i	+
COc1ccc(/C=N/NC(=O)c2cccnc2)cc1O	-3	-2	0	99	i
COc1ccc(C(=O)COC(=O)c2ccc(Cl)nc2)c(OC)c1	-2	-2	0	97	i
CN1C(=O)CSc2ccc(NC(=O)N3CCN(c4ccccn4)CC3)cc21	57*	-3	0	100	i
COc1cccc(C(=O)Nc2ccc(N(C)C)cc2)c1OC	-8	-4	-2	138	+
O=C(Nc1ccccc1)C1CCCN(C(=O)c2ccc(F)cc2)C1 (configuration not stated)	-3	-3	0	100	i
COc1ccccc1/C=C/C=N/NC(=O)c1cc(-c2ccc(C)o2)[nH]n1	45	-3	0	102	i
Nc1c(C(=O)c2ccccc2)sc2snc(SCC(=O)c3ccccc3)c12	26	-3	4	200	+
C/C=C/Cn1c(SCCCc2ccccc2)nc2c1c(=O)[nH]c(=O)n2C	-18	-5	-2	99	i
c1ccc(CN2CCN(CCCNc3ccc4nnc(-c5ccccc5)n4n3)CC2)cc1	79*	2	-1	100	i
Cc1ccc(CNC(=O)CN(C(=O)C2(C)CC(=O)N=C3C=CC=CN32)c2ccc(F)cc2)cc1 (configuration not stated)	7	-3	0	101	i
COc1ccc2c(CC(=O)N3CCN(S(=O)(=O)c4cccs4)CC3)coc2c1	-2	0	6	97	i
O=S(=O)(c1cccc(Cl)c1)N1CN(CC2CCCO2)c2nc3ccccc3nc21 (configuration not stated)	-2	-1	0	94	+
COc1ccc2c(c1)c(C(C)=O)c(C)n2-c1ccc(C(C)=O)cc1	10	-1	-1	99	i
O=C(N/N=C/c1ccc(Cl)cc1Cl)c1ccc2nc[nH]c2c1	9	-2	0	105	i
C(=C\c1ccc2ccccc2n1)/c1ccccc1	-15	-3	-1	98	i
Cc1ccc(NC(=O)c2sccc2-n2cccc2)c(Cl)c1	-5	-2	-2	97	i
C/C(=N\NC(=O)C(C)Oc1ccc([N+](=O)[O-])cc1)c1ccccn1 (configuration not stated)	50*	-6	-2	109	?
C=CCNC(=S)N/N=C(\C)c1ccc(OC)cc1	-7	-3	0	102	i
SMILES	H9c2 protect	MIN6 prolif	hiPSC survival	ABCB6 inh MLPCN	Myeloid diff 2
O=C(NC(c1ccc(F)cc1)c1ccc2ccccc2n1)C1CCN(CCOc2ccc(F)cc2)CC1 (configuration not stated)	-2	.	-1	96	+
CCN(CC)C(C)C(=O)Nc1c2c(cc3c1CCC3)CCC2 (configuration not stated)	4	-3	-2	110	+
CC(C)Cn1nc(NC(=O)C2CCCO2)c2cc3ccccc3nc21 (configuration not stated)	20	6.5*	-1	109	i
O=c1[nH]cc(N=Cc2cc(Cl)cc(Cl)c2O)c(=O)[nH]1	49*	-3	0	101	i
NC(=O)N/N=C/c1ccc(-c2ccc([N+](=O)[O-])cc2)o1	5	0	1	101	i
CNC(=O)Nc1nnc(C(C)(C)C)s1	-2	0	0	94	i
Nc1ccc2nc(-c3cccnc3)[nH]c2c1	42	-3	0	104	i
COc1ccc(C(=O)N/N=C/c2ccc(N(C)c3ccccc3)cc2)cc1	-4	-3	1	99	i
O=c1cc(-c2ccncc2)oc2ccccc12	53*	-2	-1	98	i
CCN(CC)C(=O)C1c2ccccc2Oc2ccccc21	3	0	-1	129	+
CCc1cccc(CC)c1NC(=O)CN(CC(=O)O)CC(=O)O	-11	-1	4	98	i
Cc1ccc(C(c2sc3nc(C)nn3c2O)N2CCN(C(=O)c3ccco3)CC2)cc1 (configuration not stated)	0	-2	1	102	i
CCOC(=O)c1c2ccc(OCC(=O)N/N=C/c3ccc(C)cc3)cc2n2ccccc12	54*	-7	0	105	i
COc1ccc(Br)cc1/C=N/NS(=O)(=O)c1ccccc1	-1	.	-3	99	i
COc1ccccc1OCCNC(=O)CNC(=O)c1ccc2c(c1)OCO2	4	5	0	96	i
COc1ccc(CCCC(=O)N/N=C/c2cccc(OC)c2O)cc1C	53*	0	0	98	i
N=C1c2ccccc2CN1c1ccc(S(=O)(=O)N2CCCCC2)cc1	-1	-2	0	117	+
COc1cc2c(cc1OC)C(c1ccc3c(c1)OCO3)C1=C(CC(C)(C)CC1=O)N2 (configuration not stated)	72*	-4	0	93	i
Cc1[nH]c2ccccc2c1/C=N/Nc1nc(Nc2ccccc2)nc(N2CCOCC2)n1	60*	-5	-2	98	+
O=C(Nc1cc(Cl)c(O)c(Cl)c1)C1CCCO1 (configuration not stated)	1	-1	1	95	i
O=C(CSc1ccc(-c2cccs2)nn1)NCc1ccccc1Cl	.	-3	.	.	.
CCCc1nc(SCC(=O)N2CCC(Cc3ccccc3)CC2)c2c(=O)n(C)c(=O)n(C)c2n1	-1	-7	0	92	+
O=c1oc2ccc(Br)cc2cc1-c1nc2ccccc2o1	-9	-1	-1	101	i
COCCN1C(=O)CN(S(C)(=O)=O)CC1(C)C(=O)NC(C)C (configuration not stated)	.	.	.	.	i
CCOC(=O)c1oc2cccc(O)c2c1CN(Cc1ccccc1)C(C)=O	5	-4	-2	89	i
COC(=O)c1cc2ccccn2c2c(C(=O)OC)c(C(=O)OC)cc1-2	79*	-5	11	101	i
